Experimental data from PubChem BioAssay (Tox21).
Records with an inconclusive call do not appear. Calls of active or inactive are those of the source. Calls follow the shape of the dose curve; as a rule, active = well fitted curve in the direction sought with a large enough effect in the signal ratio in the repeat runs (not every such curve was filed as active); inconclusive = weak or mixed curves, or effect the other way; inactive = no such curve, though single readings can be large or run the other way; the % refers to the signal ratio.

Target: Estrogen receptor (Homo sapiens) (UniProt P03372)
Sequence (P03372 whole entry, looked up): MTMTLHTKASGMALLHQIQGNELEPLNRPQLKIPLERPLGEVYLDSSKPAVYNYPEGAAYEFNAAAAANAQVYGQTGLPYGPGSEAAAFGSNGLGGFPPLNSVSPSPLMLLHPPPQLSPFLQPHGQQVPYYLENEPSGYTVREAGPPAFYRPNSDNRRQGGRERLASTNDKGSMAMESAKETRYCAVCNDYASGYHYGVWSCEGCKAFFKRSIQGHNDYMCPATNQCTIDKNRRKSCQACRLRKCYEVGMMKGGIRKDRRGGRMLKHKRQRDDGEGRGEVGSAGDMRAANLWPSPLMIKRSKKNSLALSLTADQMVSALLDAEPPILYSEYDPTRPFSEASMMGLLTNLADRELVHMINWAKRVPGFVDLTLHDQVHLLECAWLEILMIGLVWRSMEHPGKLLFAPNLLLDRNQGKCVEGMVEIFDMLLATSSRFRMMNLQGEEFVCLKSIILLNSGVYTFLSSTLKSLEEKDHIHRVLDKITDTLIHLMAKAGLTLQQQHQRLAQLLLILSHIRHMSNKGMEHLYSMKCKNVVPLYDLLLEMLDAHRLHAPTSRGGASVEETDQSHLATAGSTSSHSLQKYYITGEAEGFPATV
Experiment: qHTS assay to identify small molecule antagonists of the estrogen receptor alpha (ER-alpha) signaling pathway (AID 743069)
Conditions: HEK293 ER-alpha-UAS-bla, beta-lactamase ratio, antagonist mode; series mostly up to 69.4 µM; activity, negative = inhibition: at the top concentration
Text: National Center for Advancing Translational Sciences [NCATS]
NIH Chemical Genomics Center [NCGC]
U.S. Environmental Protection Agency [EPA]
National Institutes of Environmental Health Sciences [NIEHS]
National Toxicology Program [NTP]
U.S. Food and Drug Administration [FDA]
Estrogen receptor (ER), a nuclear hormone receptor, plays an important role in development, metabolic homeostasis and reproduction. Two subtypes of ER, ER-alpha and ER-beta have similar expression patterns with some uniqueness in both types. Endocrine disrupting chemicals (EDCs) and their interactions with steroid hormone receptors like ER causes disruption of normal endocrine function. To identify the compounds that inhibit ER signaling, an ER-alpha-UAS-bla GripTiteTM cell line (Invitrogen, Carlsbad, CA, USA) containing a beta-lactamase reporter gene under the control of an Upstream Activator Sequence (UAS) stably integrated into HEK293 cells was used to screen the Tox21 10K compound library.
Tox21 Assay Protocol Summary:
ER-alpha-bla cells were cultured in assay medium containing 2% charcoal stripped FBS overnight in the culture flasks before the assay was performed. The cells were dispensed at 5,000 cells/5 uL of assay medium per well into black wall/clear-bottom 1536-well plates using a Multidrop Combi (ThermoFisher Scientific, Waltham, MA) dispenser. After the assay plates were incubated at a 37C and 5% CO2 for 4 hr, 23 nL of compounds dissolved in DMSO, positive controls or DMSO only was transferred to the assay plate by a Pintool station (Kalypsys, San Diego, CA), followed by addition of 1 uL of 17beta-estradiol in assay medium using a Flying Reagent Dispenser (Aurora Discovery, San Diego, CA). The plates were incubated at 37C and 5% CO2 for 18 hr. Then 1 uL of LiveBLAzerTM B/G FRET substrate was added using a Flying Reagent Dispenser, the plates were incubated at room temperature for 2 hours, and fluorescence intensity was measured by an Envision plate reader (PerkinElmer, Shelton, CT).
% is scaled to controls: 0 for no effect and ±100 for the full control effect.

| Compound | activity, negative = inhibition |
| --- | --- |
| CCCCCCCCCCCCCC(=O)OCC | -1.7% (inactive) |
| CCCCCCCC(=O)N(C)C | 10% (inactive) |
| CCN1CCN(C(=O)N[C@@H](C(=O)N[C@@H]2C(=O)N3C(C(=O)O)=C(CSc4nnnn4C)CS[C@H]23)c2ccc(O)cc2)C(=O)C1=O | -4.36% (inactive) |
| N#Cc1ccccc1C#N | -7.58% (inactive) |
| CC(=O)c1ccc2ccc3ccccc3c2c1 | 4.73% (inactive) |
| O=Cc1ccc(C(=O)O)cc1 | -6.47% [at 79.1 µM] (inactive) |
| CC1=C(O)C(=O)CO1 | 7.59% (inactive) |
| CC(C)(O)CCCC1=CCC(C=O)CC1 (stereo not given) | 2.4% [at 79.1 µM] (inactive) |
| CCC(C)c1nccnc1OC (stereo not given) | 4.64% (inactive) |
| CCCCCCCCCCCBr | -8.32% (inactive) |
| CC(C)c1cc(C(C)C)cc(C(C)C)c1 | 16.1% (inactive) |
| O=C(O)Cc1c(Cl)ccc(Cl)c1Cl | -8.76% (inactive) |
| OCCC(F)(F)C(F)(F)C(F)(F)C(F)(F)C(F)(F)C(F)(F)F | -3.9% (inactive) |
| CCN1CCN(C(=O)N[C@@H](C(=O)N[C@@H]2C(=O)N3[C@@H]2SC(C)(C)[C@H]3C(=O)O)c2ccccc2)C(=O)C1=O | -8.37% (inactive) |
| CC(O)CCCCn1c(=O)c2c(ncn2C)n(C)c1=O (stereo not given) | 8.35% (inactive) |
| CN(C)CCC[C@@]1(c2ccc(F)cc2)OCc2cc(C#N)ccc21 | 10.9% (inactive) |
| C[C@@H]1NC(=O)[C@@H](N)CNC(=O)[C@H](C2CCNC(N)=N2)NC(=O)/C(=C/NC(N)=O)NC(=O)[C@H](CNC(=O)C[C@@H](N)CCCN)NC1=O (stereo not given in full) | -7.41% (inactive) |
| CCNC(=O)C(C)OC(=O)Nc1ccccc1 (stereo not given) | 10.1% (inactive) |
| COC(=O)N/N=C/c1c[n+]([O-])c2ccccc2[n+]1[O-] | -4.57% (inactive) |
| CCOC(=O)[C@H](CCc1ccccc1)N[C@H]1CS[C@H](c2cccs2)CN(CC(=O)O)C1=O | 6.5% (inactive) |

| Compound | activity, negative = inhibition |
| --- | --- |
| c1coc(Cn2cccc2)c1 | -7.93% (inactive) |
| COc1cnc(NS(=O)(=O)c2ccc(N)cc2)nc1 | -2.58% [at 32.6 µM] (inactive) |
| CCCC(=O)CC | 5.42% [at 79.1 µM] (inactive) |
| CCCCC(CC)COC(=O)CC#N (stereo not given) | -20.2% (inactive) |
| CCCC(=O)C(CC)Sc1ccoc1C (stereo not given) | -12.9% (inactive) |
| CC(=O)OC1CCC(C(C)(C)C)CC1 (stereo not given) | 7.53% (inactive) |
| O=P(O)(O)C(O)(Cc1cccnc1)P(=O)(O)O | 5.6% (inactive) |
| CCC(=O)OCCOc1ccccc1 | 12.5% (inactive) |
| CC(C)=CCC/C(C)=C\C#N | 20.1% (inactive) |
| CCCc1ccc(O)c(OC)c1 | 17.6% (inactive) |
| CCc1ccc(CC)cc1 | -26.4% [at 79.1 µM] (inactive) |
| C/C=C(\C)C=O | -6.66% [at 79.1 µM] (inactive) |
| Cc1cc(O)c(Cl)cc1C | 20.9% (inactive) |
| Cc1nc2ccc(Cl)cc2[nH]1 | 6.34% (inactive) |
| O=CN1CCCCC1 | 33.4% (inactive) |
| COC(=O)/C=C(\C)CCC=C(C)C | 26.9% (inactive) |
| O=C(O)CCCCCCCCCC(=O)O | -1.54% (inactive) |
| COc1cc(OC)cc(OC)c1 | 4.94% (inactive) |
| CCOC(=O)CC | 13.4% (inactive) |
| CCOC(=O)COc1ccc2c(C)c(CCN(CC)CC)c(=O)oc2c1Cl | 4.74% (inactive) |
